Screen size: about 2,100 compounds; about 770 (37%) were called active. This is one part of the list. Values without a mark were called inactive.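 Rule for the calls: active = by-eye trace score of 1 for enhancers or -1 for inhibitors, so actives lie on both sides (some results past the limit were not filed as active); inactive = score 0, or 3 fluorescent, or 4 baseline rise.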

The test deals with G protein-activated inward rectifier potassium channel 2 (Homo sapiens) + G protein-activated inward rectifier potassium channel 1 (Homo sapiens) (UniProt P48051+P48549). Briefly: GIRK1/2 thallium flux modulators, retest, confirmation, cell-based, HEK293 rmGlu8/hGIRK1/2, FluoZin-2 (AID 623911). Conditions: HEK293 rmGlu8/hGIRK1/2, thallium flux FluoZin-2; actives lie on both sides; glutamate co-added at its EC20 level.
Sequence of G protein-activated inward rectifier potassium channel 2 (Homo sapiens) + G protein-activated inward rectifier potassium channel 1 (Homo sapiens) (P48051 whole entry, looked up): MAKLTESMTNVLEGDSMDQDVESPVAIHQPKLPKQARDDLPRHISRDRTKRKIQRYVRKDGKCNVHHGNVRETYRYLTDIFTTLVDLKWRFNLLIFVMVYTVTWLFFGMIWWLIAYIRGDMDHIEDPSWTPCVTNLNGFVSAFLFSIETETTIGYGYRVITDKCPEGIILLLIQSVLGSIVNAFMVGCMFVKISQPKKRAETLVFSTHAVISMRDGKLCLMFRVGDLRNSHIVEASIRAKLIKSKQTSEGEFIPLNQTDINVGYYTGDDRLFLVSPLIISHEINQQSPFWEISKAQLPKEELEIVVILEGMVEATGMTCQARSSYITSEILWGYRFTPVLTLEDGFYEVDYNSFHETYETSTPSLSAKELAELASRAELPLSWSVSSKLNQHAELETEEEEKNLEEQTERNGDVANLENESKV
Sequence of G protein-activated inward rectifier potassium channel 2 (Homo sapiens) + G protein-activated inward rectifier potassium channel 1 (Homo sapiens) (P48549 whole entry, looked up): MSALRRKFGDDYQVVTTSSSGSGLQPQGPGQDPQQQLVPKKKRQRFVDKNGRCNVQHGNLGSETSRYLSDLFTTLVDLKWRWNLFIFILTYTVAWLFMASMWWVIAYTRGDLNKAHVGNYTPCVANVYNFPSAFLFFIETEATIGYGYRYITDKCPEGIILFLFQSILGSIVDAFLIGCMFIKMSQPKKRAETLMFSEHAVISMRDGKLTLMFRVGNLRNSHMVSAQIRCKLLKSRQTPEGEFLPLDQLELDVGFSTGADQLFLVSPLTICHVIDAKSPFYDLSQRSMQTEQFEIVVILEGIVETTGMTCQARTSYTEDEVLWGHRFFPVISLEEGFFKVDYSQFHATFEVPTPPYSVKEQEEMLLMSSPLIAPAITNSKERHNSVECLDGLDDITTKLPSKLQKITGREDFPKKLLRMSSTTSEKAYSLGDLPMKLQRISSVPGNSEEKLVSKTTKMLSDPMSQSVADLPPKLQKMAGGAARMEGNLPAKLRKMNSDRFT
For `O=C(O)c1cccc(Nc2nc(N3CCOCC3)nc(N3CCOCC3)n2)c1`, the manual score was 0.

As to `CC1CC(C)CN(Cc2nc(N)nc(Nc3ccc4ccccc4c3)n2)C1` (stereo not drawn), the manual score was 0.

For the molecule `O=C(/C=C/c1ccccc1)c1cc(Br)ccc(=O)c1O`, the manual score is 1 (active).

Consider `CCCCN(CCCC)C(=S)NC(=O)c1ccccc1Cl`, for which the manual score is 1 (active).

Regarding `Cc1cccc(C)c1NC1=NC(=S)N(c2ccc(N(C)C)cc2)C1(C)C`, the manual score is 0.

Regarding `Oc1[nH]c2ccccc2c1N=Nc1nc2ccccc2s1`, the manual score was 1 (active).

Take `O=C(Cc1csc(Nc2nc(=S)[nH]c3ccccc23)n1)NCc1ccccc1Cl`: the manual score is 0.

Turning to `N#CC(C#N)=C1C=C2C=C(N3CCCCCC3)CCC2CC1` (stereo not drawn), the manual score is 3.

Take `CCCC(=O)n1nc(-c2ccccc2)nc1N`: the manual score is 0.

With `CCOC(=O)N1CCN(C(=O)CN(Cc2ccccc2)S(=O)(=O)c2ccc(OC)c(C)c2)CC1`, the manual score was -1 (active).

Regarding `O=C(C1CCCN(Cc2cccs2)C1)N1CCCCCC1` (stereo not drawn), the manual score was 0.

Turning to `COc1ccc(S(=O)(=O)NCCCCCC(=O)NCCCN2CCOCC2)cc1`, the manual score was 0.

For `Cc1cc(C)cc(NC(=O)Cn2cc3c(n2)CCCCC3)c1`, the manual score is 1 (active).

On to `O=C(NC(=S)Nc1ccc(Oc2ccc(Cl)cc2)cc1)c1ccccc1`, for which the manual score is 0.

For `CN1CCN(Cc2cccc(Oc3ccc(Cl)cc3)c2)CC1`, the manual score was 0.

For the molecule `Cc1ccc2nc(-c3ccc(O)cc3)c(Nc3ccc4c(c3)OCCO4)n2c1`, the manual score was -1 (active).

`CCN(C#N)c1nc(NC(C)C)nc(NC(C)C)n1`: the manual score was 0.

Consider `O=C(Nc1nc(=O)c2ccccc2s1)c1ccc(F)cc1`, for which the manual score was 1 (active).

For the molecule `Fc1ccc(NC(=S)NN=C2CCCCCC2)cc1`, the manual score is 0.

On to `O=C(NC(=S)Nc1ccccc1N1CCOCC1)c1ccco1`, for which the manual score was 1 (active).

Regarding `S=C1Nc2cc(Cl)ccc2Sc2ccccc21`, the manual score was 0.5.

Consider `O=C(C1CCCN1S(=O)(=O)c1cccc2cccnc12)N1CCn2c1nc1ccccc12` (stereo not drawn), for which the manual score was 0.

Consider `CCN(CC)CC(O)COCCC12CC3CC(CC(C3)C1)C2` (stereo not drawn), for which the manual score was -1 (active).

As for `S=C(NCc1ccco1)Nc1ccc(Cl)c(Cl)c1`, the manual score is 1 (active).

As to `COc1ccc2cc(C(=O)Nc3ccccc3)sc(=O)c2c1OC`, the manual score is 0.

As for `O=c1c2ccccc2c(C=NCc2ccccn2)c(O)n1-c1ccccc1`, the manual score is 0.

For the molecule `Cc1ccccc1Cn1c(=N)n(CC(=O)c2ccco2)c2ccccc21`, the manual score was -1 (active).

For the molecule `CN(C=O)CP(=O)(O)CCN1CCCC1=O`, the manual score is 0.

For `CC1(C)NC(=O)N(CC(O)COc2ccc(-c3ccc(C#N)cc3)cc2)C1=O` (stereo not drawn), the manual score is 0.

As to `CN(C)CCCOc1nc2c(c(=O)n(C)c(=O)n2C)n1C`, the manual score is 0.

For the molecule `Cc1ccc(C)c(N2CCN(C(=O)CCCOc3cc(=O)n(C)c4ccccc34)CC2)c1`, the manual score is 0.

In the case of `CCOC(=O)c1c(NC(=O)CSc2nnc(-c3ccncc3)n2Cc2ccco2)sc(C(C)=O)c1C`, the manual score was -1 (active).

In the case of `Clc1ccc(CSc2ncn(-c3ccccc3)n2)cc1`, the manual score is 0.

Take `COc1ccc2c(c1)Sc1ccccc1N2CCN(C)C`: the manual score is -1 (active).

As to `COc1ccccc1NC(=O)COc1ccc(C(F)(F)F)cc1[N+](=O)[O-]`, the manual score is 0.

Consider `O=C(NC(=S)Nc1ccccn1)c1cc(-c2ccccc2)nc2ccccc12`, for which the manual score is 0.5.

Consider `CC12CCC(C(=O)N3CCCc4ccccc43)(CC1=O)C2(C)C` (stereo not drawn), for which the manual score is 0.

As to `COc1ccc(NC(=S)Nc2ccc(OCc3ccccc3)cc2)cc1OC`, the manual score is 0.

For `N/C(=N\OC(=O)Cc1ccccc1)c1ccc(Br)cc1`, the manual score was 0.

On to `CCn1c(CCNC(=O)c2cccs2)nnc1SCC(=O)Nc1ccc(Cl)cc1`, for which the manual score was 0.

With `COc1ccc2cc(C(=O)NCC(=O)O)sc(=O)c2c1OC`, the manual score was 0.

Take `CCCCn1c(=O)nc2n(-c3ccccc3)c3ccccc3cc-2c1=O`: the manual score is 0.

With `N=c1oc2ccc3ccccc3c2cc1-c1nc(-c2ccccc2)cs1`, the manual score was 3.

With `CN(C(=O)CSC1=Nc2ccccc2C2=NC(c3ccccc3)C(=O)N12)C1CCCCC1` (stereo not drawn), the manual score was -1 (active).

Consider `CCn1c(SCc2nc(-c3ccccc3)no2)nc2ccccc21`, for which the manual score was 0.

In the case of `Cc1cccn2c(=O)c(/C=N/O)c(N3CCCC3)nc12`, the manual score was 0.

On to `COC(=O)c1ccccc1NC(=S)NC(=O)c1ccccc1`, for which the manual score is 1 (active).

For `S=C(Nc1ccc(Cl)cc1)c1nc2ccccc2[nH]1`, the manual score was 1 (active).

As to `O=C(NC(=S)Nc1ccc(N2CCCCC2)cc1)c1ccco1`, the manual score was 1 (active).

Take `COc1ccccc1C(c1nnnn1CCc1ccccc1)N1CCCCCC1` (stereo not drawn): the manual score was -1 (active).

As for `COc1ccc2nc(N3C(=O)/C(=C/c4ccccc4)NC3=S)sc2c1`, the manual score was 1 (active).

Consider `CCN(CC)CC(O)COc1ccccc1C(=O)CCc1ccccc1` (stereo not drawn), for which the manual score is -1 (active).

For the molecule `Cc1cccc(-n2ncc3c(NCCc4ccc(S(N)(=O)=O)cc4)ncnc32)c1`, the manual score was 0.

For the molecule `Cc1ncoc1C(=O)Nc1ccc(Oc2ccccc2)cc1`, the manual score was 0.5.

For the molecule `CC(C)NC(=S)NC(=O)c1ccc(Cl)cc1Cl`, the manual score is 1 (active).

Turning to `O=C(Nc1ccc(F)c(F)c1)NC1CCCCC1`, the manual score was 1 (active).

Regarding `O=C(NC(=S)N1CCN(c2ccc(Cl)cc2[N+](=O)[O-])CC1)c1ccco1`, the manual score was 1 (active).

For `CC(C)n1c(O)c(N=Nc2ccccn2)c2ccccc21`, the manual score is 0.

Regarding `CCCCn1c(SC(C)C(N)=O)nc2cc(C(=O)OC)ccc2c1=O` (stereo not drawn), the manual score is 0.

For `CCN(CC)c1ccc2cc(C(=O)NNC(=O)c3ccc(S(=O)(=O)N4CCCCC4)cc3)c(=O)oc2c1`, the manual score was 0.

Take `CCc1ccc2c(c1)c(N=NC1=NC(=O)CS1)c(O)n2C`: the manual score is 1 (active).

Take `COC(=O)c1cc(OC)c(OC)cc1NC(=O)Nc1ccc(OC)cc1OC`: the manual score is 0.

On to `O=C(Nc1ccc2c(c1)OCCO2)NC12CC3CC(CC(C3)C1)C2`, for which the manual score was 1 (active).

For the molecule `Cc1c(C(=O)N2CCc3ccccc32)oc2c1C(=O)CC(C)(C)C2`, the manual score was 0.

For the molecule `Cc1ccc2c(c1)NC(=O)CC(c1ccccc1)=N2`, the manual score was 0.

As for `CCOC(=O)c1c(NC(=S)Nc2ccccc2)sc2c1CCCCC2`, the manual score is 0.

Consider `CSc1cccc(NC(=O)COc2ccccc2)c1`, for which the manual score was 1 (active).

With `O=C(NC(=S)Nc1ccc2c(c1)OCO2)c1ccccc1`, the manual score is 0.

For the molecule `COC(=O)c1ccc(CSc2ccc3nnc(-c4ccccc4)n3n2)o1`, the manual score is -1 (active).

As to `O=C(Nc1nc(=O)c2ccccc2s1)c1ccccc1`, the manual score was 1 (active).

For the molecule `O=C1NC(=S)S/C1=C\c1ccc(SCc2ccccc2)o1`, the manual score is 0.5.

For the molecule `O=c1c(O)c(-c2cccs2)oc2ccc(Cl)cc12`, the manual score is 3.

In the case of `CCCCOc1ccccc1C1C(C(=O)OC)=C(C)N(C)C(C)=C1C(=O)OC`, the manual score was -1 (active).

In the case of `CCn1c(SCC(=O)Nc2oc(-c3ccccc3)c(-c3ccccc3)c2C#N)nnc1-c1ccco1`, the manual score was 0.

Regarding `CC1CCCCC1n1c(=S)[nH]c2ccccc2c1=O` (stereo not drawn), the manual score was 1 (active).

Regarding `CCn1c(-c2cc3c(C(F)(F)F)nn(C)c3s2)n[nH]c1=S`, the manual score is 0.

Turning to `S=C(Nc1ccccc1Cl)Nc1ccc(Cl)cc1Cl`, the manual score was 1 (active).

`CCNc1nnc(-c2ccc(C)cc2)o1`: the manual score is -0.5.

As for `CCN(CC)CCCn1c(=S)[nH]c2cc(Cl)ccc2c1=O`, the manual score is 0.

In the case of `COc1ccc(/C=N/n2c(-c3cccs3)n[nH]c2=S)cc1`, the manual score was 1 (active).

Consider `Cc1cc(C(=O)CSc2nnc(-c3ccncc3)n2-c2ccccc2)c(C)n1C`, for which the manual score was 0.

In the case of `Cc1ccc(Cn2c(SCC(=O)NCC3CCCO3)nc3c(sc4ccccc43)c2=O)cc1` (stereo not drawn), the manual score was 0.5.

Regarding `Cc1ccccc1NC(=S)NC(=O)CCc1ccccc1`, the manual score is 0.

For `Cc1c(C(=O)O)sc2nc3n(c(=O)c12)CCC(C)CC3` (stereo not drawn), the manual score was 0.

With `Cc1cc(NC(=O)CSc2nc3ccsc3c(=O)n2NC(=O)c2ccccc2)no1`, the manual score was 0.

As to `CCCN(CCC)CC(O)Cn1cc(/C=C/C(=O)c2cccs2)c2ccccc21` (stereo not drawn), the manual score was 3.

Turning to `COc1ccc(C(=O)NC(=S)NNC(=O)CCc2ccccc2)cc1`, the manual score was 1 (active).

With `O=C(COc1ccc(Cl)cc1Cl)NC(=S)N1CCCc2ccccc21`, the manual score was 0.

`NS(=O)(=O)c1ccc(CCNC2CC(=O)N(Cc3ccccc3)C2=O)cc1` (stereo not drawn): the manual score is 0.

`Cc1ccc(NC(=O)COC(=O)CCC(=O)c2ccc(Cl)cc2)cc1S(=O)(=O)N(C)C`: the manual score is 1 (active).

Regarding `CC1CCCC(NC(=S)NC(=O)c2ccccc2Br)C1C` (stereo not drawn), the manual score is 0.

For `Cc1ccc(OCC(=O)N/N=C/c2cccn2C)cc1`, the manual score is 0.

For `CC(C)c1cc(C(F)(F)F)n2nc(C(=O)Nc3ccc4c(c3)OCO4)cc2n1`, the manual score was 0.

Take `O=C(C[n+]1cc(-c2ccccc2)n2c1CCC2)OCc1ccccc1`: the manual score is 0.

Turning to `Cc1ccc(OCC(=O)NC(=S)Nc2cccc(C)n2)cc1`, the manual score was 0.

For the molecule `CC1CCCC(NC(=S)NC(=O)c2cncc(Br)c2)C1C` (stereo not drawn), the manual score is 1 (active).

As for `CCOc1ccc(-c2cc(C)n3nc(C(N)=O)cc3n2)cc1`, the manual score is 0.

As for `CCOc1ccc(NC(=O)Cn2nnc(-c3ccccc3F)n2)cc1`, the manual score is 0.

Take `CSCSC1=C(C#N)C(c2ccc(Cl)cc2)C(C(C)=O)=C(C)N1` (stereo not drawn): the manual score was 0.

In the case of `C1CCC2(CC1)OCC1(CO2)COC2(CCCCC2)OC1`, the manual score was 0.

For the molecule `CC1CCN(c2ccccc2NC(=S)NC(=O)c2cccs2)CC1`, the manual score is 0.

`N=c1n(CCN2CCCCC2)c2ccccc2n1CC(O)COc1ccccc1` (stereo not drawn): the manual score was -1 (active).

Consider `CC(c1ccc(F)cc1)n1c(-c2ccc3ccccc3n2)n[nH]c1=S` (stereo not drawn), for which the manual score is 0.5.

(Values after PubChem BioAssay AID623911 (Vanderbilt High Throughput Screening Facility, 2012).)
